Source: PubChem BioAssay (NCI)
Compounds without any hit were thinned out: in the full panel of roughly 83,000, 20% have a hit.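 Cells were grown in 96-well plates and exposed to the test compound at a single concentration for 48 hours; results are reported as percent growth, with values below 10 considered active.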 Calls of active or inactive are those of the source.

Each compound was assayed on HL-60(TB) leukemia (assay: NCI-60 one-dose screen, 48 h (100 = growth as untreated, 0 = no growth, -100 = all killed)). Settings: 10 µM unless noted.
For `C=C1C(=O)O[C@H]2[C@H]1CC/C(Cn1cc(-c3cc(C)c(C)cc3C)nn1)=C\CC[C@@]1(C)O[C@@H]21`, the growth was -9.09% (active).
In the case of `O=C(/C=C/C12c3ccccc3C(c3ccccc31)C1C(=O)N(c3ccc(Cl)cc3)C(=O)C12)c1ccccn1` (centres undefined), the growth is reported as -19.4% (active).
For `CCOc1cc2c(Cl)ncnc2c(OCC)c1OCC`, the growth was -16.4% (active).
With `COc1cc(/C=C/C(=O)CC(=O)/C=C/c2ccc(OC(=O)CCNC34CC5CC(CC(C5)C3)C4)c(OC)c2)ccc1OC(=O)CCNC12CC3CC(CC(C3)C1)C2` the growth was -24% (active).
`COc1c2c(cc3c1C(=O)N[C@@H]1[C@@H](O)[C@@H](O)[C@H](O)C[C@@H]31)OCCO2` was tested, and the growth was 95.4% (inactive).
With `C(=Nc1ccc(-c2ccc(N=Cc3ccccc3)cc2)cc1)c1ccccc1` the growth was 107% (inactive).
With `CCc1ccccc1-n1[nH]c(C)c(C=N)c1=O` the growth was 98.3% (inactive).
With `NC(=S)N/N=C/c1ccc(Cl)cc1` the growth was 103% (inactive).
With `CCCCCCCCCCCCCCCCCC1=NCCN1CS(=O)(=O)O` the growth was 24.2% (inactive).
